Screening data: PubChem BioAssay, several laboratories
Sampled rows, rich in hits. Any-hit rate of the full collection: about 3.2%.
esBAF inh = Bmi1 luciferase reporter increase in mESCs, primary screen, esBAF inhibitor project, mouse ES cells, Bmi1 luciferase knock-in, single point; 24 h; 100% = twice the neutral-well signal; 350,000 tested, 2% active; reporter increase, % at 12.5 µM; in the data active means activation above about 40%; inconclusive means no clear call, values can overlap the other calls;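 further: a rise in the Bmi1 reporter signal indicates esBAF inhibition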
dFosB activator = activators of delta FosB homodimer, primary screen, biochemical, fluorescence polarization, TAMRA-CDK5 oligo, single point; Protein FosB (Mus musculus), P13346; purified delta FosB; percent of positive-control signal above neutral wells; activation, % at 25 µM; 340,000 tested, 0.99% active;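 active means mean activation above about 17%, with every replicate also reaching it, limit read from the data, passing the limit was not always enough; inconclusive means only one of the two conditions met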
Target sequence (P13346 whole entry, looked up): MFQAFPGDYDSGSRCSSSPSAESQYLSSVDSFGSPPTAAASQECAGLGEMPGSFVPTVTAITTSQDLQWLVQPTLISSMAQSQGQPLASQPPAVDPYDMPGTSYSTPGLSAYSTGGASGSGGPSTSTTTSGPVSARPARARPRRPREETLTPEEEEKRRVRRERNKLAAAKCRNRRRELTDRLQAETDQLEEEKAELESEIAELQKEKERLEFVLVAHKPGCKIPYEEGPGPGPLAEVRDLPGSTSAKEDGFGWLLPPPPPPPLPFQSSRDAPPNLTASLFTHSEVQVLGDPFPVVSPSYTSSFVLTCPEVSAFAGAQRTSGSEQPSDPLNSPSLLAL
SMARCA2 activ = SMARCA2 (BRM) function activators, primary screen, cell-based, luminescence, high throughput | MG213 cells, MMTV-luciferase reporter, dexamethasone, overnight | activation, % at 9.1 µM | AID 652017, 2013 | 370,000 tested, 1% active; in the data active means activation above about 7.8%
Rtt109 HAT inh = inhibitors of C. albicans Rtt109/Vps75 HAT, primary screen, biochemical, ThioGlo CoA-SH fluorescence, plate reader; Histone acetyltransferase RTT109 (Candida albicans (strain SC5314 / ATCC MYA-2876)), …; purified Rtt109/Vps75, 4 h; inhibition, % at 34.9 µM; 330,000 tested, 0.16% active;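 active means inhibition of at least 50% in every replicate; inconclusive means best replicate reaches 50% inhibition but some replicates fall short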
DYRK1A inh = rat Dyrk1A kinase inhibitors, primary screen, biochemical, single point, plate reader | Dual specificity tyrosine-phosphorylation-regulated kinase 1A (Rattus norvegicus), Q63470 | inhibition, % at 12.5 µM | ADP-Glo luminescence, NFATc1 peptide | 310,000 tested, 0.43% active; in the data active means inhibition above about 50%
CDK5 p35 inh = inhibitors of human CDK5/p35 kinase, primary screen, biochemical, single concentration; Cyclin-dependent kinase 5 (Homo sapiens) + Cyclin-dependent kinase 5 activator 1 (Homo …; AID 488839, 2010; inhibition, % at 10 µM; 330,000 tested, 0.01% active; Recombinant CDK5/p35, ADP-Glo luminescence, 60 min;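 active means highest replicate inhibition of at least 50% and at least 75% of replicates reaching 50%; inconclusive means only one of the two criteria met; inactive means both criteria failed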
Numbers stand for hits; i = inactive; ? = inconclusive; nt = not tested or not shown.

SMILES	esBAF inh	dFosB activator	SMARCA2 activ	Rtt109 HAT inh	DYRK1A inh	CDK5 p35 inh
Cc1cccc(NC(=S)Nc2cccc3ccccc23)c1	i	i	i	i	i	i
Cc1ccccc1C(=O)NC(=S)Nc1ncccn1	47	i	i	i	i	i
CN1c2ccc(-c3ccc(F)cc3)cc2[C@H]2[C@H](CCN2C(=O)c2cccnc2)[C@@H]1CO	i	nt	nt	nt	nt	nt
Cc1noc(C)c1S(=O)(=O)Nc1ccc2c(c1)C(=O)N([C@H](C)CO)C[C@H](C)[C@H](CN(C)S(=O)(=O)c1ccc(F)cc1)O2	i	nt	nt	nt	nt	nt
Clc1ccc(-c2nc3ccccc3[nH]2)cn1	50	i	i	i	i	i
CCOc1ccc(NC(=O)CSc2nnc(-c3ccccc3)n2N)cc1	i	i	i	i	i	i
CN1CCCC1CCNS(=O)(=O)c1ccc(Br)cc1 (centres undefined)	i	i	i	i	i	i
O=C(c1ccc2ccccc2c1O)N1CCCCC1	56	nt	i	nt	nt	nt
Clc1nc(Nc2ccccc2)nc(Nc2ccccc2)n1	?	i	i	50	i	i
O=C(Nc1nc(-c2ccc(Cl)cc2)cs1)C1CCCO1 (centres undefined)	48	i	i	i	i	i
C[C@@H]1CN([C@@H](C)CO)S(=O)(=O)c2ccc(/C=C/c3ccccc3)cc2O[C@@H]1CN(C)C(=O)Nc1ccc(F)cc1	i	nt	nt	nt	nt	nt
COc1ccc(NC(C)=O)c(C)c1	nt	i	i	i	nt	i
O=C(Cc1ccccc1)N1C[C@@H]2[C@H](c3ccccc31)[C@@H](CO)N2C(=O)Cc1ccccc1	i	nt	nt	nt	nt	nt
O=C(Nc1ccccc1NC(=O)NC1CCCCC1)NC1CCCCC1	i	i	i	i	i	i
Cc1ccc(S(=O)(=O)Nc2ccc(O)c3cccnc23)cc1	i	i	i	128	i	i
Cc1ccc(-n2ncc3c(NCc4cccnc4)ncnc32)c(C)c1	nt	i	i	i	i	i
C[C@@H]1CN([C@H](C)CO)C(=O)c2cccc(NC(=O)Nc3ccc4c(c3)OCO4)c2O[C@H]1CN(C)Cc1ccc(Cl)c(Cl)c1	i	nt	nt	nt	nt	nt
COc1ccc(S(=O)(=O)N(C)C[C@H]2Oc3ccc(NC(=O)C4CCCCC4)cc3C(=O)N([C@@H](C)CO)C[C@@H]2C)cc1	i	nt	nt	nt	nt	nt
Cc1ccc2nc(N(CCCN(C)C)C(=O)c3ccc4ncsc4c3)sc2c1	52	i	i	?	i	i
CCC(=O)N1CCN(c2nc3ccc(Br)cc3s2)CC1	75	i	i	i	nt	nt
Cc1ccc2c(c1)COc1c3ccc(C(=O)N[C@@H](C)CO)cc3nn1-2	62	i	i	i	i	i
COC(=O)c1ccc2c(c1O)C(=O)c1ccccc1C2=O	i	i	i	i	i	i
O=C(N/N=C/c1c(O)ccc2ccccc12)c1ccc(Br)o1	i	30	i	i	i	i
CCCN(CC1CCCO1)C(=O)c1cc(COc2cccc(OC)c2)on1 (centres undefined)	nt	i	i	i	i	i
Cc1ccc(OCCn2cnc3ccccc3c2=O)c([N+](=O)[O-])c1	91.6	i	i	i	i	i
SMILES	esBAF inh	dFosB activator	SMARCA2 activ	Rtt109 HAT inh	DYRK1A inh	CDK5 p35 inh
COc1ccc(CCNC(=O)CSc2nc3ccsc3c(=O)n2Cc2ccccn2)cc1OC	43	nt	i	nt	nt	nt
Cc1ccc(NC(=O)C2C3CCCCC32)cc1[N+](=O)[O-] (centres undefined)	42	i	i	i	i	i
COc1cccc(C(=O)/C=C/Nc2cc(C)ccc2O)c1	63	i	i	i	i	i
O=C(Nc1nc2ccccc2s1)c1ccc2sc([C@H]3C[C@H](O)[C@@H](CO)O3)nc2c1	55.0	nt	i	nt	nt	nt
Cc1ccc(Cc2c(-c3cccc(Br)c3)nc3ccc(C)cn23)cc1	nt	nt	i	nt	nt	nt
CCN1CCN(CCCNC(=O)c2cc3c(s2)-c2ccccc2OC3)CC1	i	i	i	i	i	i
Cc1ccc(-n2cc(-c3ccccc3)[nH]c2=O)cc1F	50	i	i	i	i	i
